# Hits are enriched below; roughly 4.5% of the tested compounds scored in any of these assays.
# DAX1 inh-1: inhibitors of human orphan nuclear receptor DAX1 (NR0B1) | actives 0.99% (n = 340,000) | inhibition, % at 6.75 µM | HEK293 Gal4-DAX1 luciferase reporter, luminescence | P51843;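 active means inhibition above the mean over all tested compounds plus 3 SD, cut at about 4.2% in these data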;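 further: 0% = DAX1-transfected cells with DMSO and 100% = empty-vector control cells with DMSO; inhibition shows as a rise in luminescence from relieved DAX1 repression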
# Target sequence (P51843 207-470 limits assumed): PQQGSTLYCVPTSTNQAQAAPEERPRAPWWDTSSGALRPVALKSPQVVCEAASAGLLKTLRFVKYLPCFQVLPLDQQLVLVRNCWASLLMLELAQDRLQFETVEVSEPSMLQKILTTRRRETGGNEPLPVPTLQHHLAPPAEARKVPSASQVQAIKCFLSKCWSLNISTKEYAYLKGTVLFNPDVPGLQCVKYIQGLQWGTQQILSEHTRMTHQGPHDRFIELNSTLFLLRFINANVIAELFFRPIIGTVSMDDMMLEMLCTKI
# FXN GAA850 act: increases GAA850 frataxin promoter reporter activity; HEK293 lucGAA850 FXN promoter luciferase reporter, 24 h; percent of 10 µM SAHA response; activation, % at 6 µM; actives 0.56% (n = 360,000); AID 540364;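 active means activation above the average of all compounds screened plus 3 SD, cutoff fixed separately per campaign, cut at about 7.5% in these data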;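 further: 0% = DMSO wells and 100% = 10 µM SAHA wells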
# DAX1 inh-2: blocks DAX1 repression of SF-1 activated StAR promoter; HEK293T StAR-luciferase reporter, SF-1/DAX-1 repression relief; actives 1.1% (n = 370,000); inhibition, % at 6.8 µM;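 active means inhibition above the mean over all tested compounds plus 3 SD, cut at about 3.6% in these data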;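 further: 0% = DAX-1 cells with DMSO and 100% = cells lacking DAX-1 with DMSO; higher inhibition means more luminescence from relief of DAX-1 repression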
# hcDAF12 agonist: H. contortus DAF-12 activation, primary screen; HEK293 hcDAF-12 lit1-tk-luc reporter, luminescence; 0% DMSO, 100% Δ7-dafachronic acid; activation, % at 6.8 µM; actives 1.4% (n = 370,000); AID 652067;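 active means activation above the mean of all tested compounds plus 3 SD, cut at about 5.5% in these data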;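 further: 100% = response to 3 µM Δ7-dafachronic acid high control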
# hgDAF-12 ag: hgDAF-12 agonism, primary luciferase screen. activation, % at 6.8 µM. actives 1.8% (n = 370,000). HEK293 GAL4-hgDAF12 UAS-luciferase reporter, agonist luminescence; normalized to butyrate control;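 active means activation above a cutoff set at the mean of all screened compounds plus 3 SD, cut at about 10% in these data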;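 further: 0% = DMSO wells and 100% = sodium butyrate wells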
# ssDAF12 agonist: S. stercoralis DAF-12 activation, primary screen. AID 652126. HEK293 ssDAF-12/GRIP1 lit1-tk-luc reporter, luminescence; % of 3 µM dafachronic acid response. actives 1% (n = 370,000). activation, % at 6.8 µM;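 active means activation above the mean over all tested compounds plus 3 SD, cut at about 0.9% in these data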;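 further: 0% = DMSO-only wells and 100% = 3 µM delta7-dafachronic acid wells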
# GAA30 FXN cntr: GAA30 FXN promoter activation counter-screen. HEK293 lucGAA30 FXN promoter luciferase, 24 h; DMSO = 0%, 5 µM ipriflavone = 100%. activation, % at 6 µM. AID 588350. shares compounds with FXN GAA850 act. actives 66% (n = 1,900);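 active means mean activation above the mean of solvent-only control wells plus 3 SD, cut at about 22% in these data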;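 further: counterscreen of GAA850 promoter hits where activity marks nonselective or luminescence artifacts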
# GAA850 confirm: confirmation of GAA850 frataxin (FXN) promoter activators; shares compounds with FXN GAA850 act; HEK293 lucGAA850 FXN promoter luciferase reporter, 24 h; 100% = activation by SAHA; actives 86% (n = 1,900); AID 588351; activation, % at 6 µM;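 active means mean activation above a set limit taken from the primary screen, cut at about 8% in these data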;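 further: 0% = DMSO wells and 100% = 10 µM SAHA wells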
# Starred values were filed as active, the others as inactive; nt = no result shown; ! = not confirmed by another sample.
SMILES,DAX1 inh-1,FXN GAA850 act,DAX1 inh-2,hcDAF12 agonist,hgDAF-12 ag,ssDAF12 agonist,GAA30 FXN cntr,GAA850 confirm
C[C@@H]1CN([C@@H](C)CO)S(=O)(=O)c2ccc(-c3cccc(C#N)c3)cc2O[C@@H]1CN(C)C(=O)c1ccc(F)cc1,0,-4,-2,-3,1,-1,nt,nt
CC(C)CCOP(=O)(c1ccc(N(C)C)cc1)C(O)c1c(Cl)cccc1Cl (stereo unspecified),0,20*,0,-1,-3,-1,26*,14*
Cc1cc(-c2n[nH]c(=S)n2N=Cc2ccc(O)cc2)n[nH]1,nt,nt,-1,1,-1,-1,nt,nt
CN(C)C(=O)c1ccc(NC(=O)COC(=O)C2(c3ccccc3)CCCC2)cc1,-1,1,-2,1,4,-2,nt,nt
COc1cc(/C=N/N=C2/C(=O)Nc3ccccc32)ccc1O,0,3,-1,6,8,1,nt,nt
NC(=O)c1ccsc1NC(=O)CSc1ccccc1F,1,8.2*,2,1,4,-1,89*,27*
CCN(CC)c1ccc(/C=C2/SC(=O)N(C(C)C)C2=O)o1,1,8.0*,-1,-4,-3,-2,96*,32*
CCc1ccc(NC(=O)Cn2nc(C(=O)O)c3ccccc3c2=O)cc1,0,-1,0,-1,0,0,nt,nt
CCOC(=O)[C@@]12CCCC=C1N(CCc1ccc(Cl)cc1)C(=O)[C@H]2CC(=O)NCc1ccc(OC)c(OC)c1,nt,nt,-2,-4,-4,-1,nt,nt
[O-][N+]1=c2ccc(Nc3ccccc3)cc2=NC12CCCCC2,-1,10*,-3,-4,-10,-2,46*,70*
CCc1ccc(O)c(-c2cc(C(=O)Nc3cccnc3)[nH]n2)c1,1,7.8*,3.8*,1,12*,0,97*,31*
COc1ccc(OC)c(NC(=O)NC2CCCCCCC2)c1,-1,0,0,-1,2,-1,nt,nt
Cc1cc(NC(=O)C(C)SCC(=O)Nc2cc(C(F)(F)F)ccc2N2CCOCC2)no1 (stereo unspecified),0,8.8*,2,2,1,-1,26*,13*
COc1ccc(OC(F)(F)F)cc1CC1(C)C(=O)Nc2ccc(S(=O)(=O)NC3CCCCC3)cc21 (stereo unspecified),nt,17*,0,-1,-6,-2,15,14*
Cn1c(CCN2CCCCC2)nc2cc(NC(=O)Nc3ccccc3)ccc21,0,3,-1,0,-5,-2,nt,nt
COc1ccccc1NC(=O)Cc1nnc(SCC(=O)c2ccccc2)n1C,-1,0,0,-1,-1,-1,nt,nt
CS(=O)(=O)c1nc(-c2ccc(F)cc2)cc(C(F)(F)F)n1,-4,39*,-1,0,-6,-1,23*,71*
CCOc1ccc(C(=O)Nc2ccc(NC(=O)c3ccco3)c(Cl)c2)cc1Br,-1,12*,0,-1,-4,-1,9,8.4*
O=C(CCc1ccccc1)N[C@H]1[C@H](O)CCC[C@]12C(=O)N(Cc1ccccc1)c1ccccc12,nt,nt,0,0,4,-1,nt,nt
CCN(C[C@H]1N[C@@](CC)(C(=O)OC)[C@H]2C(=O)N(Cc3ccccc3)C(=O)[C@@H]12)S(=O)(=O)c1ccc(OC)cc1,0,11*,-2,-3,-4,-1,12,9.0*
CC1CC(=O)NN=C1c1ccc(N(C)C)c([N+](=O)[O-])c1 (stereo unspecified),1,7.8*,1,-2,-1,-2,26*,22*
CN(C)C(=S)N=c1ssc(=S)n1Cc1ccccc1,-2,21*,-1,-1,-3,-1,4,28*
O=C(Nc1ncc(Cc2cccc(Cl)c2)s1)C1CCCO1 (stereo unspecified),-1,8.2*,2,3,7,0,87*,28*
CCCCn1c(/C=N/Nc2nc3ccccc3[nH]2)nc2ccccc21,1,12*,0,4,2,-1,-92,-30
ClC(/C=N/n1cnnc1)=C/c1ccccc1,-1,7.8*,0,0,0,-1,59*,30*
SMILES,DAX1 inh-1,FXN GAA850 act,DAX1 inh-2,hcDAF12 agonist,hgDAF-12 ag,ssDAF12 agonist,GAA30 FXN cntr,GAA850 confirm
Cc1ccc2oc(-c3ccc(C)c(NC(=O)Cc4cccs4)c3)nc2c1,1,-1,0,0,1,0,nt,nt
Clc1ccc2oc(-c3ccccc3)cc(=NCCCN3CCOCC3)c2c1,2,9.4*,2,4,16*,0,51*,22*
CC(C)OP(=O)(c1ccc(N(C)C)cc1)C(O)c1ccc(C(C)C)cc1 (stereo unspecified),-1,11*,-1,0,1,-1,29*,13*
Cc1ccc2nc(NC(=O)C3CCCN(S(=O)(=O)c4cccnc4)C3)sc2c1 (stereo unspecified),-3,-1,-2,-5,-2,-2,nt,nt
Cn1c(=O)c2nc(-c3ccccc3)oc2c2ccccc21,1,12*,0,1,3,0,44*,24*
c1ccc(C(Nc2cccnc2)c2ccccc2)cc1,1,-3,-1,-1,1,-1,nt,nt
CC(=O)c1cc(NC(=O)c2ccccc2)c(=O)oc1C,0,4,1,-1,-3,0,nt,nt
CCCn1cnc2c(SCc3ccc(Cl)cc3)nc(N)nc21,2,9.8*,2,-3,-3,-2,45*,25*
CN(C)C(CNC(=O)CSc1nc2sc3c(c2c(=O)n1C)CCCC3)c1ccccc1 (stereo unspecified),0,7.9*,2,0,1,-2,8,7.6*
Cc1ccc(CNC(=O)CCS(=O)(=O)c2cc3c(cc2Br)CCN3C(=O)C2CC2)o1,nt,nt,-1,0,3,-1,nt,nt
CC(C)N=c1scc(-c2ccco2)n1/N=C/c1ccc(O)c(O)c1,0,12*,0,3,2,0,68*,42*
CCCC1CCC2(CCC(=O)N2CCOC)CC1 (stereo unspecified),nt,nt,2,-1,-1,-1,nt,nt
Cc1ccccc1OCCN1C(=O)c2ccccc2C1=O,2,4,1,2,7,-1,nt,nt
Cc1cc2c(C)ccc(C)c2nc1SCC(=O)c1cccs1,0,3,0,1,-2,-2,nt,nt
CC1CCCC(C)N1C(=C(Cl)Cl)C(=C1SCCS1)[N+](=O)[O-] (stereo unspecified),-1,2,0,-2,-5,-1,nt,nt
